# Screen size: about 68,000 compounds; about 2,700 (4%) showed an effect of 50% or more. Only a selection was taken, and strong results are over-represented in it overall.
# Tested on: Plasmodium berghei
# Assay: Screen against P. berghei liver stage (PbLuc), transformed with Luciferase, at 2uM
# Assay type: functional, HepG2
# Conditions: tested at 2 uM
row,Structure (SMILES),INHIBITION
1,COc1ccc(NC(=O)N2CCC(c3noc(C)n3)CC2)cc1C,-30.88%
2,Cc1nccn1CCN1C(=O)CC2(CCCC2)CC1=O,-50.2%
3,COc1ccc2c(c1)C1(CCN(Cc3cccnc3)CC1)N(C)CC2,64.92%
4,O=C(Cc1ccc2c(c1)OCCO2)NC1CC1,23.31%
5,Fc1ccc(CN2CCC(c3nccnc3-n3ccnc3)CC2)cc1,16.87%
6,Cc1noc(C)c1CCC(=O)N1CCn2cccc2C1C (stereo not drawn),-39.01%
7,COc1cc(CNCCn2cc(C)cn2)c2c(c1)CC(C)O2 (stereo not drawn),-11.26%
8,O=C(NCCCc1nc(=O)[nH][nH]1)Nc1ccc(Cl)cc1,23.64%
9,Cc1ccc2c(c1)C1(CCNCC1)CN2C(=O)CN(C)C,15.58%
10,CCOc1ccc2ccccc2c1CNCC1CCNCC1,-14.75%
11,CC(C)c1ccc(S(=O)(=O)Cc2nc(N)nc(N(C)C)n2)cc1,-25.72%
12,Cc1cnn(CCNCc2nc(-c3ccccc3Cl)no2)c1,73.05%
13,Cc1cncc(C(=O)N2CCC3(CCCN(c4nncs4)C3)C2)c1 (stereo not drawn),-39.92%
14,CN(C)c1nccc(-c2cnc(N(C)C)[nH]c2=O)n1,51.32%
15,C1CC(CN2CCc3c(nnn3CC3CC3)C2COCC2CC2)C1 (stereo not drawn),-38.23%
16,COc1ccc(-c2ccc(C(=O)O)c(F)c2)c(F)c1,17.01%
17,COC(=O)CNC(=O)c1ccn(-c2ccc(Cl)c(Cl)c2)n1,-14.28%
18,Cc1[nH]c2c(C)ccc(C)c2c1CC(=O)NCCCNc1cccnc1,-10.38%
19,CCN1CCN(C2CCN(C(C(N)=O)c3ccccc3)CC2)C1=O (stereo not drawn),-42.16%
20,Cc1ccc(N2CCN(C3CCc4ccccc4C3)CC2)nn1 (stereo not drawn),30.66%
21,CCOCCC(=O)Nc1cccc(Oc2ccccn2)c1,3.59%
22,Cc1cc(C(=O)N2CCN(c3nc4c(C)cccc4s3)CC2)no1,7.72%

row,Structure (SMILES),INHIBITION
1,CN(C)Cc1nnc2n1CCCN(C(=O)c1c[nH]cn1)C2,-51.91%
2,CC(C)c1nc(C2CCCN2CC(=O)N2CCc3ccccc32)no1 (stereo not drawn),30.91%
3,Cc1cc2nc(SCC(=O)N3CCOCC3)n(CCC(C)C)c(=O)c2[nH]1,44.15%
4,O=C(c1ccnnc1)N1CCC2(CCN(c3ccsc3)C2=O)C1 (stereo not drawn),-12.06%
5,O=C(Cn1ccnc1)N(CCO)CCSc1ccc(Cl)cc1,56.21%
6,Cc1cc(C2CCCN2Cc2cccc(C(=O)Nc3nccs3)c2)no1 (stereo not drawn),2.7%
7,CNc1cc(C2CCCN2C(=O)c2ccc3oc(=O)n(C)c3c2)ccn1 (stereo not drawn),11.71%
8,Cc1noc(C)c1CCC(=O)N1CCN(CCn2cncn2)CC1,33.75%
9,CCc1c(NCc2cccnc2)cnn1CC(C)C,-16.94%
10,N#Cc1ccc(CNc2ncc(C#N)cc2Cl)cc1,51.88%
11,O=C(C1CCOCC1)N1CCc2ncc(CN3CCCC3)n2CC1,-9.48%
12,Cc1ccc(CN2CCC3(CC2)C(=O)NCCN3CC2CC2)o1,8.62%
13,Cc1cccc(N2CCC3(CCN(C(=O)c4cccnc4)CC3)C2)n1,7.29%
14,Cc1cnc(CN(C)C2CCN(CC(=O)Nc3c(C)n[nH]c3C)C2)o1 (stereo not drawn),36.65%
15,CCNC(=O)CCC(=O)NC1(c2cccc(C(F)(F)F)c2)CCC1,18.85%
16,Cc1cnn(CC2CCCN2Cc2ncc(-c3ccc(F)cc3)o2)c1 (stereo not drawn),10.52%
17,CCc1ccc(CN2CCCC(CO)(CCOC)C2)cc1 (stereo not drawn),22.74%
18,Cc1nn(C)c(C)c1C(C)NCc1ccsc1 (stereo not drawn),38.83%
19,O=S(=O)(C1CC1)N1CCc2onc(COc3ccccn3)c2C1,16.03%
20,Cc1cc(C(F)(F)F)nc(N2CCN(Cc3nccn3C)CC2)n1,10.91%
21,CNC(=O)Cn1nc(C(C)C)c2cnn(C(C)(C)C)c2c1=O,-30.6%
22,O=C(CCn1cccn1)NCCOc1cccc(Cl)c1,8.78%

row,Structure (SMILES),INHIBITION
1,CS(=O)(=O)N1CC2(CCN(C3COC3)C2)Cc2ccccc21 (stereo not drawn),26.56%
2,CCOc1ccccc1CNC(=O)N(CC)C(C)c1cccnc1 (stereo not drawn),21.97%
3,CC(C)(C)C(=O)N1CCCC1(C(=O)N1CCCC1)c1cnccn1 (stereo not drawn),33.56%
4,Clc1ccc2cccnc2c1CN1CCn2c(nnc2C2CC2)C1,55.36%
5,CN(C)c1ccc(CNC(=O)NCCc2cccs2)cn1,9.17%
6,Cc1ccc(OCC(=O)NC2CCN(S(C)(=O)=O)CC2)cc1,30.88%
7,CCC(C)Oc1cc(C(=O)Nc2nccs2)ccn1 (stereo not drawn),41.05%
8,CSCC(=O)N[C@H]1CN(CC2CCOCC2)C[C@@H]1c1ccccc1,37.15%
9,Cc1ccccc1C(CC(=O)NCc1nnc(N)s1)c1ccccc1 (stereo not drawn),9.13%
10,COCCOCC(=O)N1C[C@@H]2CC[C@H](Oc3cccc(F)c3)[C@@H]2C1,24.06%
11,CCc1cc(NCc2cccnc2N2CCCCC2)n2ncnc2n1,64.9%
12,c1csc(-c2nc(CN3CCOC(Cn4cncn4)C3)cs2)c1 (stereo not drawn),66.97%
13,CCS(=O)(=O)N1CCN(c2cc(-n3cnc(C)c3C)nc(C)n2)CC1,61.28%
14,CCN(Cc1nc(COC)no1)C[C@]1(O)CCCN2CCCC[C@@H]21,21.67%
15,CC(C)Oc1ncccc1CNC(=O)N1CCOCC1,-10.84%
16,N#Cc1ccc(SCCOCCO)c(F)c1,53.63%
17,CN(C)c1nc2c(c(=O)[nH]1)CCN(C(=O)c1cccc3nccnc13)C2,-16.93%
18,c1cncc(CNc2ccccc2-c2nn[nH]n2)c1,27%
19,Cc1nc2[nH]cnc(NCCN3CCCC3)c-2n1,-20.68%
20,CN(C)C[C@@H]1CN(C(=O)c2cc(-c3ccccc3)n[nH]2)C[C@@H]1CO,-40.44%
21,c1ccc(CN2CCC3(CC2)Nc2ccccc2CO3)cc1,17.25%
22,CC(Sc1nnc(C2CC2)n1CC(N)=O)c1ccc(Cl)cc1 (stereo not drawn),-87.32%

row,Structure (SMILES),INHIBITION
1,Cc1nc(N2CCOCC2)nc2c1COCC21CCN(CC(C)C)C1 (stereo not drawn),53.55%
2,CCCc1nc(CN2CCCC2c2cnn(C)c2)cs1 (stereo not drawn),58.52%
3,Cc1ccc(CN2CCCN(Cc3cscn3)CC2)cc1,-6.56%
4,Cc1noc(C(C)C)c1C(=O)NCCC(=O)N1CCCCC1,11.57%
5,CNc1[nH]nc(N)c1C(=O)Nc1ccc(OC)cc1,52.21%
6,CN(C)C(=O)Cc1ccc(-c2cccc3c2CCNC3)cc1,2.11%
7,CC(=O)N1CCC(c2nccnc2-c2ccc(C(=O)O)cc2)CC1,51.57%
8,O=C(N[C@@H]1CN(Cc2ccc3[nH]ccc3c2)C[C@H]1O)c1cscn1,-0.83%
9,COCCN(CCN(C)C)C(=O)NC1CCc2ccccc2C1 (stereo not drawn),62.39%
10,CCc1noc(-c2ccc(SCC(=O)O)nc2)n1,47.9%
11,Cc1cnc(N2C[C@@H]3[C@@H](C2)OCC(=O)N3CCN(C)C)nc1,30.58%
12,COc1cccc(CN(C)CCCn2cnc3c(N)ncnc32)c1,-51.87%
13,O=C(c1cccnc1)N1CCC2(CCN(C(=O)N3CCCC3)CC2)C1,-11.34%
14,COc1cccc(CN2CCC(CO)(Cc3ccc(Cl)cc3)CC2)c1O,71.83%
15,Cc1ccc2c(c1)SCC(=O)N2CC(=O)N1CCCC1c1cc(C)no1 (stereo not drawn),28.73%
16,CC(=O)c1ccc(Cl)c(Cl)c1OCC(=O)NC(C)C,26.27%
17,CCc1nc(-c2noc3ccc(C(=O)N(C)CCOC)cc23)co1,63.23%
18,CC(C)(C)c1cnc(CN2CCC(CN3CCOCC3)CC2)o1,-10.87%
19,CCOCCN1CCN(Cc2nnc(C3CC3)o2)CC1,51.7%
20,COCCN(Cc1cccc(OCCO)c1)Cc1ccccc1F,58.42%
21,Cc1ccc(CN2CCCC23Cc2ccccc2CNC3=O)cc1 (stereo not drawn),-14.74%
22,CCC(Nc1nnnn1-c1ccccc1)C(=O)Nc1nc(C)cs1 (stereo not drawn),-13.81%

row,Structure (SMILES),INHIBITION
1,CC(=O)N1CCCN(C(=O)c2ccc(=O)n(C)c2)c2ccccc21,28.18%
2,COc1cc(CN(C)C(=O)NCCC(=O)NC2CCCC2)ccc1SC,49.88%
3,CC(=O)N(C)C1CCN(C(=O)NCC(C)Cc2cccs2)CC1 (stereo not drawn),60.9%
4,CNC(=O)c1cc2c(nc1N(C)C)CCN(c1ncccn1)CC2,-31.3%
5,Cc1noc(C)c1CS(=O)(=O)CC(=O)NCCc1cccs1,-49.96%
6,COc1ccccc1OC1(C(=O)O)CCN(c2nccnc2C)CC1,1.34%
7,Cc1cnc(Nc2cccc(C3CCCN3C(=O)CO)n2)s1 (stereo not drawn),35.31%
8,COc1cccc(NC(=O)N(CCO)Cc2ccsc2)c1,-75.39%
9,CCOc1ccccc1C(CC(=O)Nc1nc(C)cs1)NC(C)=O (stereo not drawn),67.59%
10,Cc1cccc(C)c1OCCC(=O)N1CCC(c2nncn2C)CC1,-1.56%
11,CCn1cc(CN2CCCC(c3[nH]ncc3-c3ccc(C)cc3)C2)cn1 (stereo not drawn),-20.72%
12,CCCC12CN3CC(C)(CN(C1)C3c1[nH]c(=O)[nH]c(=O)c1C)C2=O (stereo not drawn),16.49%
13,CC(=O)N1CCC2(CC1)CN(C(=O)c1cccc3[nH]ccc13)CCO2,37.41%
14,Cc1cc(CNc2ccnn2C)ccc1-n1cncn1,14.93%
15,CC(C)COCCC(=O)Nc1c(-c2ccc(F)cc2)ncn1C,60.43%
16,N[C@H]1CN(C(=O)c2ccc(Cl)cc2O)C[C@@H]1C1CC1,-6.83%
17,COc1ccc(C)cc1CN(Cc1ncc(C)o1)C1CCN(C)C1 (stereo not drawn),-5.79%
18,Cn1cc(CC(CNC(=O)Nc2cccc(Cl)c2)C(N)=O)cn1 (stereo not drawn),31.78%
19,O=C(Cc1cccs1)N1CCC2(CCCN(CC3CCOCC3)C2)C1 (stereo not drawn),54.62%
20,Cc1noc(C(C)N2CCN(CCOCC(F)(F)F)CC2)n1 (stereo not drawn),36.95%
